Among all 48,000 compounds or so, about 13,000 (27%) showed an effect of 50% or more. The list shows a part of the results.

This note sets out measurements from ChEMBL document CHEMBL3988442, “University of Dundee, Small-Polar-MMV Screening Library” (2021).

This test concerns Wolbachia pipientis. Put plainly: Anti-Wolbachia Cell-Based Screen. Type of test: functional. More on the design: scale not given: in the data most compounds retested in dose-response had high values. As to conditions: 5 µM.
Consider `Fc1ccc(OCc2noc(CN3CCc4cncnc4C3)n2)cc1`, for which the “Percent Effect” value is reported as -13.93%.
For `CC(C)[C@@H]1CN(S(=O)(=O)c2cccc(C(=O)O)c2)C[C@H]1N(C)C` the value was 0.7097%; for `CCOc1ccc(NC2CCN(C3CC3)C2=O)cn1` (stereo not given), -7.266%.
With `O=C(NC1(c2nc(C3CC3)no2)CCCCC1)c1cccnc1O` the figure was -6.139%.
Regarding `CN(C)CC(=O)N1CCC2(CC1)COc1ccccc1S(=O)(=O)N(C)C2`, the “Percent Effect” value worked out at 75.94%.
In the case of `CCOCC1CN(C(=O)c2cnoc2C)Cc2cn(CC3CC3)nc21` (stereo not given), the “Percent Effect” value turned out to be -17.44%.
Regarding `CC1(C)CN(Cc2csc(CS(C)(=O)=O)n2)Cc2ccccc21`, the “Percent Effect” value is -1.783%.
With `Cc1c(-c2c(-c3ccccc3)ncn2[C@@H](C(=O)O)[C@H](C)O)cnn1C` the figure was -13.76%.
For `Cc1ccc(CN2CCc3ncnc(-c4cccnc4)c3CC2)o1.O=C(O)C(F)(F)F.O=C(O)C(F)(F)F` the value was -3.02%; for `Cc1nccn1-c1cc(CNC(=O)c2ccnc(N(C)C)c2)ccn1`, 25.84%; for `Cc1noc(C)c1CN1CCn2cc(CN3CCCCC3)nc2C1.O=C(O)C(F)(F)F`, 100%.
For `CN(C)C(=O)c1cn[nH]c1C1CCCN1Cc1cncn1C` (stereo not given) the value was 96.91%; for `CCCOCC1CCN(C(=O)Cn2cccc(OC)c2=O)C1` (stereo not given), -15.28%; for `CC(Oc1ccc(S(C)(=O)=O)cc1)C(=O)NC(N)=O` (stereo not given), -0.9866%.
With `Br.Cn1cc(CN2CCC(c3cc(COc4cccc(Cl)c4)[nH]n3)C2)cn1` (stereo not given), the “Percent Effect” value was 108.1%.
With `COc1c(CNCc2ccccc2CO)c(C)nn1C` the figure was -3.857%; with `O=S(=O)(c1cccc(F)c1)N1C[C@@H]2CC[C@H](C1)N(Cc1ccccc1)C2`, 7.587%; with `CCCc1nc(C)c(C(=O)NC2CCN(CC(N)=O)CC2)s1`, 7.483%.
For the compound `CN(Cc1ccccc1)CC(O)Cn1cnc2c(cnn2C)c1=O` (stereo not given), the “Percent Effect” value is -10.76%.
With `CCN(CCO)C(=O)C1CCC(=O)N(Cc2cccc(OC)c2)C1` (stereo not given) the figure was 4.416%; with `N#Cc1cc(C(F)(F)F)ccc1NCC1CCS(=O)(=O)CC1`, -17.13%; with `CC(=O)N(C)CC(=O)Nc1cccc(N2CCN(CC3CC3)CC2)c1`, -2.755%.
With `Cc1ccsc1CN1CC2(CCN(C(=O)C3CC3)CC2)CC1C(=O)O` (stereo not given) the figure was -16.18%; with `Cn1cc(Br)cc(NC(=O)CC(C)(C)C)c1=O`, 3.241%.
With `O=C(N1CCC(O)(C(F)(F)F)C1)C1(c2ccc(Cl)cc2)CC1` (stereo not given) the figure was 16.08%.
